Reference: PubChem BioAssay (Tox21)
Values without a mark were called inactive. Where a call stands in place of a potency, no number is given. Activity calls are given as the source filed them. Calls follow the shape of the dose curve; as a rule, active = well fitted curve in the direction sought with a large enough effect in the repeat runs; inconclusive = weak or mixed curves; inactive = flat fitted curve, though single readings scatter.
Potency is read from the fitted curve at half-maximal effect.

Test: qHTS assay to test for compound auto fluorescence at 460 nm (blue) in HEK293 cell free culture (AID 720681)
Details: cell-free medium, autofluorescence 405/460 nm (blue); series mostly up to 91.3 µM
Excerpt: U.S. Tox21 Program National Center for Advancing Translational Sciences [NCATS] NIH Chemical Genomics Center [NCGC] U.S. Environmental Protection Agency [EPA] National Institutes of Environmental Health Sciences [NIEHS] National Toxicology Program [NTP] U.S. Food and Drug Administration [FDA] Tox21 Assay Overview: Compound auto fluorescence often interferes with screening of the compound library against various biological targets and signaling pathways. Some of these compounds may have fluorophoric properties. Such properties may interfere with the assay outputs resulting in false positives and/or negatives. To decrease such complications and ensure the compound activities are relevant in terms of biological response, the Tox21 10K compound library was screened for auto fluorescence. From the fluorophores used as reporter signals in our screening assays, the auto fluorescence equivalencies of compounds against three fluorophores have been evaluated: Triamterene, Fluorescein and Rose Bengal sodium for blue, green and red fluorescence, respectively. The fluorescence intensities were measured using Excitation/Emission wavelengths at 405/460nm, 485/535nm and 540/590nm for blue, green and red labels, respectively. This assay includes the blue fluorescence data.
Tox21 Assay Protocol Summary: 5 uL of culture medium (DMEM containing 10% FBS) per well was dispensed into black wall/clear bottom 1536-well plates using a Multidrop Combi Dispenser (ThermoFisher Scientific, Waltham, MA). After 23 nL compound or DMSO vehicle was transferred into assay plate by a pintool work station (Kalypsys, San Diego, CA), fluorescence intensities in the assay plates were measured by an Envision (PerkinElmer, Shelton, CT) plate reader using three labels for measuring blue, green and red fluorescence at […] 460, 535 and 590nm respectively.
With CC(COc1ccccc1)NC(C)C(O)c1ccc(O)cc1 (stereo not given) the fluorescence, % of fluorescent control was 0.128% [at 18.6 µM].
For CCc1c(C)[nH]c2c1C(=O)C(CN1CCOCC1)CC2 (stereo not given), the fluorescence, % of fluorescent control was 0.0226% [at 18.6 µM].
For CCC[Si](OC)(OC)OC, the Potency was “inactive”.
For CCCCOc1ccc(N)cc1, the Potency was “inactive”.
For N#CCCCC(C#N)CCC#N (stereo not given), the Potency was “inactive”.
For Cc1cc(C)c(C)c(O)c1, the Potency was “inactive”.
With CCCCCCCCCCCCSC#N the Potency was “inactive”.
In the case of CC[C@H](NC(C)C)[C@H](O)c1ccc(O)c2[nH]c(=O)ccc12, the Potency is reported as 14.1 µM (active).
For O=C(OCCCCCOC(=O)c1ccccc1)c1ccccc1, the Potency was “inactive”.
In the case of Nc1ccc(F)cc1F, the Potency is reported as “inactive”.
With Nc1ncnc2c1ncn2[C@@H]1O[C@H](CO)[C@@H](O)[C@H]1O the Potency was “inactive”.
For CC(C)(C)NCC(O)COc1ccc(NC(=O)NC2CCCCC2)cc1 (stereo not given), the Potency was “inactive”.
In the case of CC(=O)S[C@H](C(=O)N[C@H]1Cc2ccccc2[C@H]2CCC[C@@H](C(=O)O)N2C1=O)C(C)C, the Potency is reported as “inactive”.
For CC(=O)Nc1cccc(N)c1, the Potency was “inactive”.
For CCCCCO, the Potency was “inactive”.
With O=P(c1ccccc1)(c1ccccc1)c1ccccc1 the Potency was “inactive”.
In the case of CCC(=O)O[C@@H]1C[C@H]2CC[C@]1(C)C2(C)C, the Potency is reported as “inactive”.
For CNc1ccccc1, the Potency was “inactive”.
In the case of CCOC(=O)CC(O)(CC(=O)OCC)C(=O)OCC, the Potency is reported as “inactive”.
For C1=COCCC1, the Potency was “inactive”.
With CC(C)(C(=O)O)c1ccc(C(O)CCCN2CCC(C(O)(c3ccccc3)c3ccccc3)CC2)cc1 (stereo not given) the Potency was “inactive”.
For CC(C(=O)O)c1ccc2c(c1)Cc1cccnc1O2 (stereo not given), the Potency was “inactive”.
In the case of CCCOC(C)=O, the Potency is reported as “inactive”.
In the case of O=C(O)c1ccncc1, the Potency is reported as “inactive”.
For COc1ccc(/C=C/S(=O)(=O)NC(=O)c2ccc(C)cc2Cl)cc1, the Potency was “inactive”.
In the case of Clc1nc2ccccc2nc1Cl, the Potency is reported as “inactive”.
For CCCCCCCCCCCC(=O)OCC, the Potency was “inactive”.
In the case of CCC(C)C1N=C(C)C(C)S1 (stereo not given), the Potency is reported as “inactive”.
In the case of CCCCCCCCCCCCCCCCC(=O)O, the Potency is reported as “inactive”.
For S=c1[nH][nH]c(=S)s1, the Potency was “inactive”.
In the case of CCCCCCCCCCCCCCCCN, the Potency is reported as “inactive”.
With Clc1cccc(C(c2ccc3nc[nH]c3c2)n2ccnc2)c1 (stereo not given) the Potency was “inactive”.
In the case of Cc1c(N=C=O)cccc1N=C=O, the Potency is reported as “inactive”.
For c1ccc(CN(Cc2ccccc2)Cc2ccccc2)cc1, the Potency was “inactive”.
Compound CC(=O)OCC(=O)[C@@]1(O)CC[C@H]2[C@@H]3CCC4=CC(=O)C=C[C@]4(C)[C@@]3(F)[C@@H](O)C[C@@]21C has a fluorescence, % of fluorescent control of -0.0825% [at 18.6 µM].
With COc1cc(CNC(=O)CCCC/C=C/C(C)C)ccc1O the Potency was “inactive”.
With CC(C)Oc1ccccc1O the Potency was “inactive”.
For Oc1ccc(Oc2ccccc2)cc1, the Potency was “inactive”.
For CCCCCCC/C=C/C=O, the Potency was “inactive”.
In the case of C/C=C1\[C@H]2C=C(C)C[C@]1(N)c1ccc(=O)[nH]c1C2, the Potency is reported as “inactive”.
